{"source": "PubChem BioAssay (Tox21)", "note": "Values joined by “and” are separate entries in the source; they are usually repeats but may differ in a detail not shown here. Equal values may be shown once. Results filed as inconclusive are left out. Where a call stands in place of a potency, no number is given. A number with no mark means an inactive call. Active and inactive are the calls of the source. The call rests on the fitted dose curve; in most records, active means well fitted cell-killing curve with a large enough effect in the repeat runs; inconclusive means weak or mixed curves, or effect the other way; inactive means no such curve, though single readings can be large or run the other way. Potency means the concentration at half of the fitted maximal effect."}
{"assay": "qHTS assay to identify small molecule antagonists of the peroxisome proliferator-activated receptor gamma (PPARg) signaling pathway - cell viability counter screen (AID 743194); further: nearly all actives have a fitted effect of over 55% in size", "conditions": "PPARg-bla HEK293H viability, CellTiter-Glo luminescence, 17 h, co-treated with 50 nM rosiglitazone; series mostly up to 62.6 µM; activity change, negative = cytotoxicity: at the top concentration", "from_the_text": "U.S. Tox21 Program National Center for Advancing Translational Sciences [NCATS] NIH Chemical Genomics Center [NCGC] U.S. Environmental Protection Agency [EPA] National Institutes of Environmental Health Sciences [NIEHS] National Toxicology Program [NTP] U.S. Food and Drug Administration [FDA] Tox21 Assay Overview: The peroxisome proliferator-activated receptors (PPARs) are lipid-activated transcription factors of the nuclear receptor superfamily with three distinct subtypes namely PPAR alpha, PPAR delta (also called PPAR beta) and PPAR gamma (PPARg). All these subtypes heterodimerize with Retinoid X receptor (RXR) and these heterodimers regulate transcription of various genes. PPAR-gamma receptor (glitazone receptor) is involved in the regulation of glucose and lipid metabolism. To identify the compounds that activate PPAR-gamma signaling, GeneBLAzer PPAR gamma UAS-bla HEK293H cell line (Invitrogen, Carlsbad, CA, USA) containing a beta-lactamase reporter gene under the control of an Upstream Activator Sequence (UAS) was used to screen the Tox21 compound library. The cytotoxicity of the Tox21 compound library against the PPARg-bla cell line was tested in parallel by measuring the cell viability using CellTiter-Glo assay in the same wells.\nTox21 Assay Protocol Summary: PPARg-bla cells were dispensed at 3000 cells/5uL/well in 1536-well black wall/clear bottom plates using a Multidrop Combi (Thermo Fisher Scientific, Waltham, MA) dispenser. After the assay plates were incubated at 37 C and 5% CO2 for 5 h, 23 nL of compounds dissolved in DMSO, positive controls or DMSO only was transferred to the assay plate by a Pintool station (Kalypsys, San Diego, CA), followed by addition of 1ul Rosiglitazone (50 nM, final concentration in the wells). The assay plates were incubated at 37 C for 17 h, and then 1 uL of LiveBLAzerTM B/G FRET substrate was added using a Bioraptr Flying Reagent Dispenser (FRD) workstation (Beckman Coulter, Indianapolis, IN, USA). The assay plates were incubated at room temperature for 1 h and fluorescence intensity was measured by an Envision plate reader (PerkinElmer, Shelton, CT). For cell viability readout that measures cytotoxicity, 4 ul/well of CellTiter-Glo reagent was added into the assay plates using a Flying Reagent Dispenser. After 30 min incubation at room temperature, the luminescence intensity in the plates was measured using a ViewLux plate reader (PerkinElmer)."}
{"smiles": "COc1ccc(OC)c(C(O)CNC(=O)CN)c1", "note": "(stereo not given)", "Potency": "inactive"}
{"smiles": "O=C(Nc1ccc(Cl)cc1)Nc1ccc(Cl)c(Cl)c1", "Potency": "4.34 µM (active) and 4.9 µM (active) and 6.68 µM (active)"}
{"smiles": "CCCCC(CC)COP(=O)(OCC(CC)CCCC)OCC(CC)CCCC", "note": "(stereo not given)", "activity change, negative = cytotoxicity": "-1.8%"}
{"smiles": "CC(CCC(=O)O)(c1ccc(O)cc1)c1ccc(O)cc1", "Potency": "inactive"}
{"smiles": "CC(C)OB(OC(C)C)OC(C)C", "Potency": "inactive"}
{"smiles": "Cc1c(C(N)=O)cc([N+](=O)[O-])cc1[N+](=O)[O-]", "Potency": "inactive"}
{"smiles": "Cc1cccc([N+](=O)[O-])c1C", "Potency": "inactive"}
{"smiles": "O=c1oc(=O)c2cc3c(=O)oc(=O)c3cc12", "Potency": "inactive"}
{"smiles": "Cc1ccc2c(n1)Oc1ccc(C(C)C(=O)OCC(=O)N(C)C)cc1C2", "note": "(stereo not given)", "Potency": "inactive"}
{"smiles": "NNc1ccc(C(=O)O)cc1", "Potency": "inactive"}
{"smiles": "CN1C(C(=O)Nc2ccccn2)=C(O)c2ccccc2S1(=O)=O", "Potency": "inactive"}
{"smiles": "CCOCCOCCO", "Potency": "inactive"}
{"smiles": "O=C(O)c1ccccc1Nc1cccc(C(F)(F)F)c1", "activity change, negative = cytotoxicity": "-2.31%"}
{"smiles": "C[Si](C)(C)O[Si](C)(C)C", "Potency": "inactive"}
{"smiles": "O=C(/C=C/c1ccccc1)OCc1ccccc1", "Potency": "inactive"}
{"smiles": "Cn1cnc([N+](=O)[O-])c1Sc1ncnc2nc[nH]c12", "activity change, negative = cytotoxicity": "-16.3%"}
{"smiles": "COc1cccc2c1C(=O)c1c(O)c3c(c(O)c1C2=O)C[C@@](O)(C(=O)CO)C[C@@H]3O[C@H]1C[C@H](N)[C@H](O)[C@H](C)O1", "activity change, negative = cytotoxicity": "-32.2%"}
{"smiles": "CNCCCC12CCC(c3ccccc31)c1ccccc12", "Potency": "54.9 µM (active)"}
{"smiles": "CCCCC(CC)COC(=O)c1ccc(N(C)C)cc1", "note": "(stereo not given)", "Potency": "inactive"}
{"smiles": "CN(C)C(=N)N=C(N)N", "Potency": "inactive"}
{"smiles": "CC(C)(C)NC(=O)[C@H]1CC[C@H]2[C@@H]3CC[C@H]4NC(=O)C=C[C@]4(C)[C@H]3CC[C@]12C", "Potency": "inactive"}
{"smiles": "C=C(C)C1CC=C(C)CC1", "note": "(stereo not given)", "Potency": "inactive"}
{"smiles": "COC(C)COC(C)COC(C)CO", "note": "(stereo not given)", "Potency": "inactive"}
{"smiles": "CC(C)Oc1ccc2c(=O)c(-c3ccccc3)coc2c1", "Potency": "inactive"}
{"smiles": "c1ccc2cc(Nc3ccc(Nc4ccc5ccccc5c4)cc3)ccc2c1", "Potency": "inactive"}
{"smiles": "O=C(c1ccc(OCCN2CCCCC2)cc1)c1c(-c2ccc(O)cc2)sc2cc(O)ccc12", "Potency": "55 µM (active) and 15.5 µM (active) and 26.6 µM (active)"}
{"smiles": "S=C(NC1CCCCC1)NC1CCCCC1", "activity change, negative = cytotoxicity": "33.7%"}
{"smiles": "NC=O", "Potency": "inactive"}
{"smiles": "O=C(/C=C/C=C/c1ccc2c(c1)OCO2)N1CCCCC1", "Potency": "inactive"}
{"smiles": "c1ccc2c(c1)c1cccc3ccc4cccc2c4c31", "activity change, negative = cytotoxicity": "-13.3%"}
{"smiles": "Cc1cccc(C(=O)O)c1", "activity change, negative = cytotoxicity": "-5.93%"}
{"smiles": "O=CCc1ccccc1", "Potency": "inactive"}
{"smiles": "O=C(Nc1ccc([N+](=O)[O-])cc1Cl)c1cc(Cl)ccc1O", "Potency": "123 nM (active) and 461 nM (active)"}
{"smiles": "O=P(O)(O)O", "Potency": "inactive"}
{"smiles": "CC(C(=O)O)c1cccc(C(=O)c2ccccc2)c1", "note": "(stereo not given)", "Potency": "inactive"}
{"smiles": "O=C(OCc1ccccc1)c1ccccc1O", "Potency": "inactive"}
{"smiles": "Nc1ccccc1N", "Potency": "inactive"}
{"smiles": "COC(=O)C1=C(C)NC(C)=C(C(=O)OCCN(C)Cc2ccccc2)C1c1cccc([N+](=O)[O-])c1", "note": "(stereo not given)", "Potency": "24.4 µM (active) and 33.5 µM (active)"}
{"smiles": "C[C@]12CC[C@H]3[C@@H](CCC4=CC(=O)CC[C@@]43C)[C@@H]1CC[C@@H]2C(=O)CO", "Potency": "inactive"}
{"smiles": "COc1ccccc1/C=C/C=O", "activity change, negative = cytotoxicity": "-1.87% [at 81.1 µM]"}
